Reference: PubChem BioAssay AID1159580 (chemical genetic matrix, 2015)
The whole screen tested about 5,500 compounds, of which about 2,000 (36%) were called active. Another 18% or so got no clear call; they are omitted. Cut-off read from the data, not from the text of the source: active = normalized growth mostly below about 0.91 (no sharp cut-off); inconclusive = no clear call, values can overlap the other calls; inactive = mostly above about 0.92. This is one part of the list.

Assay: chemical genetic growth profiling, strain panel (AID 1159580);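 note: tested at 20 µM; growth read once vehicle control cultures reached saturation at 30 °C; 1 = growth at the plate median or of vehicle wells; lower values mean less growth of the strain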
Conditions: S. cerevisiae deletion strains, growth OD
[1] = locus YAL013W, strain DEP1, active compounds read low
[2] = locus YBR229C, strain ROT2, active compounds read low
[3] = locus YDL101C, strain DUN1, active compounds read low
[4] = locus YDR150W, strain NUM1, active compounds read low
[5] = locus YEL061C, strain CIN8, active compounds read low
[6] = locus YGR078C, strain PAC10, active compounds read low
[7] = locus YHR030C, strain SLT2, active compounds read low
[8] = locus YHR087W, strain rtc3, active compounds read low
[9] = locus YJR043C, strain POL32, active compounds read low
[10] = locus YJR075W, strain HOC1, active compounds read low
[11] = locus YLR039C, strain RIC1, active compounds read low
[12] = locus YLR058C, strain SHM2 (second series), active compounds read low
[13] = locus YLR085C, strain ARP6, active compounds read low
[14] = locus YLR262C, strain YPT6, active compounds read low
[15] = locus YML094W, strain GIM5, active compounds read low
[16] = locus YMR219W, strain ESC1, active compounds read low
[17] = locus YMR263W, strain SAP30, active compounds read low
[18] = locus YNL153C, strain GIM3, active compounds read low
[19] = locus YNL298W, strain CLA4 (second series), active compounds read low
[20] = locus YNL322C, strain KRE1, active compounds read low
[21] = locus YNR030W, strain Alg12, active compounds read low
[22] = locus YPL055C, strain LGE1, active compounds read low
[23] = locus YPL241C, strain CIN2, active compounds read low
[24] = locus YPR135W, strain CTF4, active compounds read low

Measured: normalized growth

COCc1cc(=O)n2[nH]c(C(C)(C)C)cc2n1
inactive: [1] 1.01 | [2] 0.986 | [3] 0.996 | [4] 1.04 | [5] 0.939 | [6] 1.01 | [7] 1.07 | [8] 1.01 | [9] 1.04 | [10] 1.01 | [11] 1.02 | [12] 0.988 | [13] 0.959 | [14] 1.03 | [15] 0.986 | [16] 0.996 | [17] 1.04 | [18] 1.02 | [19] 0.965 | [20] 0.999 | [21] 1.01 | [22] 1.08 | [23] 0.977 | [24] 1.14
active: locus YJL187C, strain SWE1, active compounds read low 0.162

Clc1ccc(CN2CCN(c3cccc4[nH]ccc34)CC2)cc1Cl
inactive: locus YAR019C, strain CDC15, active compounds read low 0.997 | locus YBL105C, strain PKC1, active compounds read low 0.993 | locus YBR135W, strain CKS1, active compounds read low 0.995 | locus YBR136W, strain MEC1, active compounds read low 0.994 | locus YBR160W, strain CDC28, active compounds read low 0.986 | locus YDL017W, strain CDC7, active compounds read low 0.994 | locus YDL028C, strain MPS1, active compounds read low 0.999 | [3] 0.988 | locus YDL108W, strain KIN28, active compounds read low 0.983 | locus YDL132W, strain cdc53, active compounds read low 0.993 | locus YDL214C, strain PRR2, active compounds read low 0.962 | locus YDR052C, strain DBF4, active compounds read low 0.996 | locus YDR054C, strain cdc34, active compounds read low 0.993 | locus YDR226W, strain ADK1, active compounds read low 0.984 | locus YDR477W, strain SNF1, active compounds read low 0.972 | locus YER123W, strain YCK3, active compounds read low 0.917 | locus YER133W, strain GLC7, active compounds read low 0.977 | locus YFL009W, strain cdc4, active compounds read low 0.986 | locus YFL029C, strain CAK1, active compounds read low 0.994 | locus YFR003C, strain YPI1, active compounds read low 0.992 | locus YFR019W, strain FAB1, active compounds read low 0.971 | locus YFR028C, strain CDC14, active compounds read low 0.991 | locus YGR040W, strain KSS1, active compounds read low 0.962 | locus YGR052W, strain FMP48, active compounds read low 1.1 | locus YGR092W, strain DBF2, active compounds read low 0.942 | locus YHR079C, strain IRE1, active compounds read low 1.11 | locus YHR082C, strain KSP1, active compounds read low 1.09 | locus YHR205W, strain SCH9, active compounds read low 0.974 | locus YIL147C, strain SLN1, active compounds read low 0.992 | locus YJL095W, strain BCK1, active compounds read low 1.1 | locus YJL128C, strain PBS2, active compounds read low 0.946 | locus YJL157C, strain FAR1, active compounds read low 0.968 | locus YJR016C, strain ILV3, active compounds read low 0.993 | locus YJR066W, strain TOR1 (second series), active compounds read low 0.958 | locus YJR066W, strain TOR1, active compounds read low 1.13 | locus YKL048C, strain ELM1, active compounds read low 0.988 | locus YKL067W, strain YNK1, active compounds read low 0.982 | locus YKL101W, strain HSL1, active compounds read low 0.968 | locus YKL193C, strain SDS22, active compounds read low 0.992 | locus YKL203C, strain TOR2, active compounds read low 1.04 | locus YLR113W, strain HOG1, active compounds read low 1.07 | locus YLR133W, strain CKI1, active compounds read low 0.977 | locus YLR403W, strain SFP1, active compounds read low 0.965 | locus YML070W, strain DAK1, active compounds read low 0.964 | locus YMR001C, strain CDC5, active compounds read low 0.993 | locus YMR205C, strain PFK2 (second series), active compounds read low 0.976 | locus YMR277W, strain FCP1, active compounds read low 1 | locus YNL006W, strain LST8, active compounds read low 0.999 | locus YNL020C, strain ARK1, active compounds read low 0.981 | locus YNL161W, strain CBK1, active compounds read low 0.998 | locus YNL183C, strain NPR1, active compounds read low 1.11 | locus YNL207W, strain RIO2, active compounds read low 0.993 | locus YNL222W, strain SSU72, active compounds read low 0.992 | locus YNL307C, strain MCK1 (second series), active compounds read low 0.995 | locus YOL078W, strain AVO1, active compounds read low 0.996 | locus YOL136C, strain PFK27, active compounds read low 0.974 | locus YOR061W, strain CKA2, active compounds read low 0.955 | locus YOR119C, strain RIO1, active compounds read low 1.03 | locus YOR231W, strain MKK1, active compounds read low 1.08 | locus YOR329C, strain SCD5, active compounds read low 0.999 | locus YPL031C, strain PHO85, active compounds read low 0.977 | locus YPL153C, strain RAD53, active compounds read low 0.97 | locus YPL204W, strain HRR25, active compounds read low 0.979 | locus YPL209C, strain IPL1, active compounds read low 0.997 | locus YPL256C, strain CLN2, active compounds read low 1.07 | locus YPR025C, strain CCL1, active compounds read low 0.995 | locus YPR106W, strain ISR1, active compounds read low 0.99 | locus YPR111W, strain DBF20, active compounds read low 0.992 | strain NNK1, active compounds read low 0.993 | strain TSCII, active compounds read low 1
active: [7] 1.16 [resistant]

c1ccc(CN2CCC(n3nnc4cccnc43)CC2)cc1
inactive: [1] 0.995 | [2] 1.01 | locus YCL061C, strain MRC1, active compounds read low 1.02 | [3] 0.987 | locus YDL134C, strain PPH21, active compounds read low 0.993 | [4] 0.997 | [5] 1.01 | [6] 1.01 | locus YGR229C, strain SMI1, active compounds read low 0.997 | [7] 0.995 | [8] 1.01 | [9] 1.01 | [10] 1 | [11] 1 | [12] 1.04 | [13] 0.995 | [14] 0.957 | [15] 0.984 | [16] 1 | [17] 1.01 | [18] 1.01 | [19] 0.965 | [20] 0.996 | [21] 1.01 | [22] 1.03 | [23] 0.983 | [24] 1.01
